From PubChem BioAssay (Tox21) come the findings set out here.

A short description of assay [1]: qHTS assay to identify small molecule antagonists of the thyroid receptor (TR) signaling pathway (AID 743065). Also: series mostly up to about 70 µM; nearly all actives have a fitted effect of over 55% in size. In outline:
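Antagonism measured as loss of luciferase signal in GH3 cells stably carrying a TRE-luciferase reporter, co-treated with compound and T3 (1 nM final) for 23.5 h at 37 C. Viability was read in the same well by CellTiter-Fluor.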
On the technique in general: qHTS replaces the single test concentration by a dilution series.

The subject of assay [2] is thyroid hormone receptor (rat, GH3 cells). Kind of assay: qHTS assay to identify small molecule agonists of the thyroid receptor (TR) signaling pathway (AID 743066; calls by dose curve).
A short description of assay [3]: qHTS assay to identify small molecule antagonists of the estrogen receptor alpha (ER-alpha) signaling pathway - cell viability counter screen (AID 743074; calls by dose curve;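 also: HEK293 cells carrying ER-alpha-UAS-bla reporter stimulated with 17beta-estradiol; nearly all actives have a fitted effect of over 45% in size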).
The target of assay [4] is Estrogen receptor (Homo sapiens) (UniProt P03372). The assay is described as follows: qHTS assay to identify small molecule agonists of the estrogen receptor alpha (ER-alpha) signaling pathway (AID 743075; calls by dose curve;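 also: HEK293 GripTite cells with ER-alpha and UAS-driven beta-lactamase reporter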).
Sequence of Estrogen receptor (Homo sapiens) (P03372 whole entry, looked up): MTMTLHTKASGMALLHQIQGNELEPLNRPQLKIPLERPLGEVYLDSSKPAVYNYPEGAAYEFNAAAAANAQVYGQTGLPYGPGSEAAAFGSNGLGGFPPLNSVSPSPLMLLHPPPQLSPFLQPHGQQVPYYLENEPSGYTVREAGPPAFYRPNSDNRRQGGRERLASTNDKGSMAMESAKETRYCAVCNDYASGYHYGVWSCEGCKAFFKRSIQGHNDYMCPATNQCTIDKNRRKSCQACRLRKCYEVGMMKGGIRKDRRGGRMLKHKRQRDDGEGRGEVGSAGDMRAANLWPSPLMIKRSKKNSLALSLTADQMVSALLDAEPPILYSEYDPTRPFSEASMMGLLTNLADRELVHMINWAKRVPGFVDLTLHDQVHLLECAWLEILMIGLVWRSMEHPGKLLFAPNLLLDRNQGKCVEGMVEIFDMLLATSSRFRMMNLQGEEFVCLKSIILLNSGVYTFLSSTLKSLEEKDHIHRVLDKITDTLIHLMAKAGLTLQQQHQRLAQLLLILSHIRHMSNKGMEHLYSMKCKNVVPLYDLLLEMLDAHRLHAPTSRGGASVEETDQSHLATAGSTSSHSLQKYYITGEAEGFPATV
The target is the same in assay [5]. Kind of assay: qHTS assay to identify small molecule agonists of the estrogen receptor alpha (ER-alpha) signaling pathway using the BG1 cell line (AID 743079). Also: nearly all actives have a fitted effect of over 20% in size. Also: potency is read from the fitted curve at half-maximal effect.
Assay [6] in a line: qHTS assay to identify small molecule antagonists of the estrogen receptor alpha (ER-alpha) signaling pathway using the BG1 cell line (AID 743080; calls by dose curve;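 also: BG1 cells stimulated with 17beta-estradiol alongside compound; series mostly up to about 70 µM; nearly all actives have a fitted effect of over 25% in size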). In outline: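 Luminescence from a 4×ERE-luciferase reporter in BG1-Luc-4E2 cells served as read-out. Cells, pre-cultured 5 days in stripped-serum phenol-red-free medium, were exposed to compound with 17beta-estradiol co-stimulation for 21.5 h at 37 C.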

The nature of assay [7]: qHTS assay to identify small molecule antagonists of the estrogen receptor alpha (ER-alpha) signaling pathway using the BG1 cell line - cell viability counter screen (AID 743081).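 Also: compound given together with 17beta-estradiol as the ER stimulus; series mostly up to about 70 µM; nearly all actives have a fitted effect of over 45% in size.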
Another assay concerns the target Aromatase (Homo sapiens) (UniProt P11511). The assay is described as follows: qHTS assay to identify aromatase inhibitors (AID 743083). Also: series mostly up to about 70 µM; nearly all actives have a fitted effect of over 55% in size.
Assay [8] can be described thus: qHTS assay to identify aromatase inhibitors - cell viability counter screen (AID 743084).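 Also: cells stimulated with testosterone during compound exposure; nearly all actives have a fitted effect of over 55% in size.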
Assay [9] deals with Estrogen receptor (Homo sapiens) (UniProt P03372). Kind of assay: qHTS assay to identify small molecule antagonists of the estrogen receptor alpha (ER-alpha) signaling pathway (AID 743069; active = well fitted curve in the direction sought with a large enough effect in the signal ratio in the repeat runs, not every such curve was filed as active; the % refers to the signal ratio). In outline: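 Antagonist mode: compounds in DMSO were co-added with 17beta-estradiol to ER-alpha-bla HEK293 cells (2% charcoal-stripped serum) and left 18 h at 37C. Reporter inhibition was measured as FRET fluorescence after 2 h LiveBLAzer substrate at room temperature.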

Records with an inconclusive call do not appear. Values without a mark were called inactive. The source made the active and inactive calls. Unless noted, calls follow the shape of the dose curve; as a rule, active = well fitted curve in the direction sought with a large enough effect in the repeat runs; inconclusive = weak or mixed curves; inactive = no such curve, though single readings can be large; an effect the other way counts as inactive or inconclusive.
% is scaled to controls: 0 for no effect and ±100 for the full control effect.

Sequence of Aromatase (Homo sapiens) (P11511 whole entry, looked up): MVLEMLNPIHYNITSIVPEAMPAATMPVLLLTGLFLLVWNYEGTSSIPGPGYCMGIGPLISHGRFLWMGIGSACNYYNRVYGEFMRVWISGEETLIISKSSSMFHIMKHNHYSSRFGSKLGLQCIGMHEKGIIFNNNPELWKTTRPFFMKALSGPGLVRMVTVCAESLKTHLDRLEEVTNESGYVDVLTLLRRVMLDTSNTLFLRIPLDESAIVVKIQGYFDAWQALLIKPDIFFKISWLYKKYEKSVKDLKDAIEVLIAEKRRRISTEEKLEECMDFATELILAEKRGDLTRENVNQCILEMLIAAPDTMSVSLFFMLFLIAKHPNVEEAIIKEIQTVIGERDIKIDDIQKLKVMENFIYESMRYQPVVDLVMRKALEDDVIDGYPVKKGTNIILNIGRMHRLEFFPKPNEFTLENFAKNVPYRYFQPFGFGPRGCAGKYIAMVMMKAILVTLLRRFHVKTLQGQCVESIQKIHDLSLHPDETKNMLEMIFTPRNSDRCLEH

As to `COc1cc(OC)cc(OC)c1`, the Potency entry in assay [1], in [2], in assay [3], in assay [4], in assay [5] and in assay [6] was “inactive” throughout. Also, the Potency entry in the assay with Aromatase (Homo sapiens) was “inactive”. Also, the outcome in assay [7] and in [8] was inactive.
Consider `CC/C=C/CCCCCCCCCCOC(C)=O`, for which the Potency result in assay [1], in [2], in assay [3], in assay [4], in assay [5] and in assay [6] was “inactive” each time. The Potency result with Aromatase (Homo sapiens) is “inactive”. In addition, the result in assay [7] and in assay [8] was inactive.
In the case of `CSC(=O)c1cccc2nnsc12`, the Potency result in [1], in [2], in [3], in assay [4], in assay [5] and in assay [6] was “inactive” throughout. The Potency entry with Aromatase (Homo sapiens) is “inactive”. Further, the outcome in assay [7] and in assay [8] was inactive.
As to `O=C(O)/C=C(\CC(=O)O)C(=O)O`, the Potency result (in assay [1]; in assay [2]; in [3]; in assay [4]; in assay [6]; with Aromatase (Homo sapiens)) was “inactive” in each case. For the same molecule, the outcome in assay [9], in [7] and in assay [8] was inactive.
As to `NNC(=O)CCCCC(=O)NN`, the Potency result in assay [1], in [2], in [3], in assay [4], in [5] and in [6] was “inactive” throughout. The Potency entry with Aromatase (Homo sapiens) was “inactive”. Also, the call in [9] and in assay [8] was inactive.
As for `Nc1nc(Cl)cc(Cl)n1`, the Potency entry (in [1]; in assay [2]; in assay [4]; in assay [5]; in [6]; with Aromatase (Homo sapiens)) was “inactive” throughout. Moreover, the call in assay [9], in assay [7] and in assay [8] was inactive.
Regarding `CCOC(=O)[C@H](CCc1ccccc1)N[C@H]1CS[C@H](c2cccs2)CN(CC(=O)O)C1=O`, the Potency result in [1], in [2], in assay [3], in [4], in assay [5] and in [6] was “inactive” each time. In addition, the Potency entry in the assay with Aromatase (Homo sapiens) is “inactive”. The result in assay [7] and in assay [8] was inactive.
`CC1=C(O)C(=O)CO1`: the Potency entry in assay [1], in assay [2], in [3], in assay [4], in assay [5] and in [6] was “inactive” throughout. The Potency result with Aromatase (Homo sapiens) is “inactive”. Further, the result in [7] and in assay [8] was inactive.
As for `C=CC(=O)OCC[N+](C)(C)C`, the Potency entry (in assay [1]; in assay [2]; in [4]; in assay [5]; in assay [6]; with Aromatase (Homo sapiens)) was “inactive” each time. The molecule was called inactive in [9], in assay [7] and in assay [8].
For `O=C(O)COc1ccc2ccccc2c1`, the Potency result in assay [1], in assay [2], in assay [3], in assay [4], in assay [5] and in assay [6] was “inactive” each time. Also, in the assay with Aromatase (Homo sapiens), the Potency entry was “inactive”. The outcome in [9], in [7] and in [8] was inactive.
Take `C/C=C(\C)C(=O)OC/C=C(\C)CCC=C(C)C`: the Potency result in assay [1], in assay [2], in assay [3], in assay [4], in [5] and in assay [6] was “inactive” in each case. For the same molecule, the Potency entry with Aromatase (Homo sapiens) is “inactive”. The molecule was called inactive in [7] and in assay [8].
Take `CCC(C)c1nccnc1OC` (stereo not given): the Potency entry in assay [1], in assay [2], in [3], in [4], in assay [5] and in [6] was “inactive” in each case. The Potency entry with Aromatase (Homo sapiens) is “inactive”. Further, the outcome in assay [7] and in [8] was inactive.
Consider `N=C(N)S(=O)O`, for which the Potency entry in assay [1], in [2], in assay [3], in [4], in assay [5] and in assay [6] was “inactive” throughout. In addition, the Potency entry in the assay with Aromatase (Homo sapiens) is “inactive”. The outcome in assay [7] and in assay [8] was inactive.
Consider `CC(=O)c1ccc2ccc3ccccc3c2c1`, for which the Potency result (in [1]; in assay [2]; in [3]; in assay [4]; with Aromatase (Homo sapiens)) was “inactive” throughout. Also, the molecule was called inactive in assay [9], in assay [7] and in assay [8]. Besides, the Potency in assay [5] is 8.58 µM (active).
Turning to `N#CC1(N)CCCCC1`, the Potency result in assay [1], in assay [2], in assay [3], in assay [4], in [5] and in assay [6] was “inactive” each time. In the assay with Aromatase (Homo sapiens), the Potency result was “inactive”. For the same molecule, the molecule was classed as inactive in assay [7].
With `Cc1cc(O)c(Cl)cc1C`, the Potency entry in assay [1], in [2], in [3], in assay [4], in assay [5] and in [6] was “inactive” throughout. Also, in the assay with Aromatase (Homo sapiens), the Potency entry is “inactive”. Besides, the result in [9], in assay [7] and in assay [8] was inactive.
Consider `COCc1nnc(-c2ccc[n+]([O-])c2)n1-c1c(Cl)c(Cl)cc2[nH]c(=O)c(=O)[nH]c12`, for which the Potency entry (in assay [1]; in assay [2]; in assay [3]; in assay [4]; in [6]; in the assay with Aromatase (Homo sapiens)) was “inactive” throughout. In addition, the outcome in assay [9], in assay [7] and in assay [8] was inactive.
Take `CC(O)C(CO)C(C)O` (stereo not given): the Potency result in assay [1], in assay [2], in assay [3], in [4], in assay [5] and in [6] was “inactive” each time. Moreover, in the assay with Aromatase (Homo sapiens), the Potency result was “inactive”. In addition, the outcome in assay [7] and in [8] was inactive.
In the case of `CCc1ccc(CC)cc1`, the Potency result in [1], in assay [2], in assay [3], in assay [4], in assay [5] and in assay [6] was “inactive” throughout. The Potency result with Aromatase (Homo sapiens) is “inactive”. Besides, the molecule was called inactive in assay [7].
Take `COC(=O)N/N=C/c1c[n+]([O-])c2ccccc2[n+]1[O-]`: the Potency result in assay [1], in assay [2], in assay [3], in [4], in assay [5] and in assay [6] was “inactive” each time. Further, the Potency entry with Aromatase (Homo sapiens) was “inactive”. Besides, the result in [7] and in assay [8] was inactive.
Turning to `Cc1cc(C)c(N)c(Cl)c1`, the Potency result in [1], in assay [2], in [3], in assay [4], in [5] and in assay [6] was “inactive” throughout. Moreover, the Potency entry with Aromatase (Homo sapiens) was “inactive”. The molecule was called inactive in assay [9], in [7] and in [8].
In the case of `COc1cnc(NS(=O)(=O)c2ccc(N)cc2)nc1`, the Potency entry in assay [1], in [2], in assay [3], in [4], in [5] and in assay [6] was “inactive” in each case. Further, the Potency result with Aromatase (Homo sapiens) was “inactive”. The result in assay [7] and in [8] was inactive.
Regarding `CN(C)CCc1c[nH]c2ccc(C[C@H]3COC(=O)N3)cc12`, the Potency entry (in [1]; in [2]; in assay [4]; in assay [5]; in assay [6]; with Aromatase (Homo sapiens)) was “inactive” each time. The result in assay [9] and in assay [7] was inactive.
Regarding `CCCCCCCOC(C)=O`, the Potency result (in assay [1]; in assay [2]; in assay [3]; in assay [4]; in [6]; with Aromatase (Homo sapiens)) was “inactive” in each case. In addition, the Potency in assay [5] was 48.6 µM (active). Also, the molecule was called inactive in assay [7] and in assay [8].
Regarding `C=CCCCCCCCCOC(C)=O`, the Potency entry in [1], in assay [2], in assay [3], in assay [4], in assay [5] and in assay [6] was “inactive” throughout. For the same molecule, the Potency result with Aromatase (Homo sapiens) was “inactive”. Besides, the outcome in assay [7] and in [8] was inactive.
As for `Clc1cc(Cl)c(Cl)c(Cl)c1Cl`, the Potency result in [1], in [2], in assay [3], in assay [4], in [5] and in assay [6] was “inactive” each time. For the same molecule, the Potency entry in the assay with Aromatase (Homo sapiens) is “inactive”. Besides, the result in assay [7] and in assay [8] was inactive.
Consider `N=C(N)N1CCc2ccccc2C1`, for which the Potency entry (in assay [1]; in [2]; in assay [3]; in assay [6]; with Aromatase (Homo sapiens)) was “inactive” throughout. Besides, the molecule was called inactive in assay [7] and in assay [8].
With `CN(C)CCCN(C)C`, the activity, negative = inhibition in assay [1] was 0.44% [at 8.44 µM]; with Aromatase (Homo sapiens) it was 7.56% [at 8.47 µM]. For the same molecule, the figures for the activation in [2], in [4] and in [5] were -3.73% [at 8.08 µM], -1.03% [at 6.71 µM] and -6.84% [at 8.47 µM], respectively. In addition, the activity, negative = cytotoxicity in assay [3] was 12.6% [at 6.72 µM]. In addition, the activity change, negative = inhibition in [6] was 2.33% [at 8.47 µM]. Moreover, the results for the activity change, negative = cytotoxicity in assay [7] and in assay [8] were 12.4% [at 8.47 µM] and 2.06% [at 8.47 µM], respectively.
